These results are taken from PubChem BioAssay (EPA / NIEHS).

Molecules are shown by their SMILES. Some structures have more than one record in an assay (separate samples or runs), and their calls can disagree. Calls of active or inactive are those of the source. Rule for the calls: active = hit-call score of the fitted dose curve at least 0.9, where 1 is the maximum; inactive = score below 0.9.

Read-out in this test: Thrombomodulin, THBD (gene 7056)
Description: BSK_3C_Thrombomodulin: BioMAP Diversity Plus: 3C Assay for Thrombomodulin Biomarker Activity (AID 2283029). As to conditions: primary human endothelial cells (HUVEC); actives raise or lower the signal. Here is the method: BSK_3C is a cell-based, multiplexed-readout assay that uses umbilical vein endothelium, a human vascular primary cell, with measurements taken at 24 hours after chemical dosing in a 96-well plate.BSK_3C_Thrombomodulin is an assay component measured in the BSK_3C assay. It measures Thrombomodulin antibody related to regulation of gene expression using ELISA technology.Data from the assay component BSK_3C_Thrombomodulin was analyzed into 1 assay endpoint. This assay endpoint, BSK_3C_Thrombomodulin, was analyzed with bidirectional fitting relative to DMSO as the negative control and baseline of activity. Using a type of binding reporter, gain or loss-of-signal activity can be used to understand changes in the signaling as they relate to the gene THBD. Furthermore, this assay endpoint can be referred to as a primary readout, because this assay has produced multiple assay endpoints where this one serves a signaling function. To generalize the intended target to other relatable targets, this assay endpoint is annotated to the gpcr intended target family, where the subfamily is rhodopsin-like receptor.
The levels of cell surface (or secreted, indicated by the prefix "s") biomarker endpoints were measured by ELISA. Overt cytotoxicity to cells in confluent adherent cultures (all systems other than the BT system) was assessed by measuring total protein levels using sulforhodamine B (SRB) staining in parallel cultures at the time of biomarker measurements, indicated as SRB endpoints. For proliferation assays for adherent cell types, individual cell types are cultured at sub-confluence and relative cell numbers quantified by SRB staining at time points optimized for each system (48 h: 3C and CASM3C systems; 72 h: BT and HDF3CGF systems; 96 h: SAg system). SRB was performed by staining cells with 0.1% SRB after fixation with 10% TCA and reading wells at 560 nm.Viability and proliferation of PBMC (T cells) was quantified by Alamar Blue reduction for the SAg and BT systems. For PBMC viability (referred to as PBMC Cytotoxicity within the assay endpoint names), cells were plated (75,000/well in a 96-well plate) and then chemical samples added for 1 h before addition of activators, SEB and TSST-1 (20 ng/mL final concentration each). Cells were incubated for 90 h. Then, Alamar Blue (20 uL/well) (Invitrogen, Cat DAL1100) was added for 6 h, and the plates were read with a fluorescence microplate reader at 546/580 nm (excitation/emission). For PBMC proliferation, cells were plated and activated as above but incubated for only 16 h prior to addition of Alamar Blue. Plates were read after 6 h.
Usually AC50 stands for the concentration giving half of the maximal activity seen. As for `CN1CSC(=S)N(C)C1`, the AC50 is 5.21 µM (active).

On to `O=S(=O)(O)C(F)(F)C(F)(F)C(F)(F)C(F)(F)C(F)(F)C(F)(F)C(F)(F)C(F)(F)F`, for which the outcome was inactive.

For `Cc1cc(C)nc(NC(=O)NS(=O)(=O)c2ccccc2C(=O)OC2COC2)n1`, the outcome was inactive.

`COP(=S)(OC)Oc1ccc(SC)c(C)c1`: the outcome was inactive.

Turning to `CCc1ccc(C(=O)NN(C(=O)c2cc(C)cc(C)c2)C(C)(C)C)cc1`, the result was inactive.

Take `COc1nn(CSP(=S)(OC)OC)c(=O)s1`: the result was inactive.

With `CNC(=O)Oc1cccc(N=CN(C)C)c1`, the result was inactive.

Regarding `COC(=O)c1ccccc1S(=O)(=O)NC(=O)Nc1nc(C)nc(OC)n1`, the outcome was inactive.

On to `CCS(=O)(=O)c1cccnc1S(=O)(=O)NC(=O)Nc1nc(OC)cc(OC)n1`, for which the outcome was inactive.

With `O=S1OCC2C(CO1)C1(Cl)C(Cl)=C(Cl)C2(Cl)C1(Cl)Cl` (stereo not given), the result was inactive.

As to `CC(C)(C)C(O)C(Oc1ccc(Cl)cc1)n1cncn1` (stereo not given), the outcome was inactive.

`C[C@H]1[C@H](c2ccc(Cl)cc2)SC(=O)N1C(=O)NC1CCCCC1`: the result was inactive.

In the case of `O=C(O)COc1ccc(Cl)cc1Cl`, the result was inactive.

Consider `CNC(=O)CSP(=S)(OC)OC`, for which the outcome was inactive.

`CC[C@H](C)[C@H]1O[C@]2(C=C[C@@H]1C)C[C@@H]1C[C@@H](C/C=C(\C)[C@@H](O[C@H]3C[C@H](OC)[C@@H](O[C@H]4C[C@H](OC)[C@@H](O)[C@H](C)O4)[C@H](C)O3)[C@@H](C)/C=C/C=C3\CO[C@@H]4[C@H](O)C(C)=C[C@@H](C(=O)O1)[C@]34O)O2` (tested in a mixture with another compound): the AC50 was 2.13 µM (active).

As to `O=C1c2ccccc2C(=O)N1SC(Cl)(Cl)Cl`, the result was inactive.

With `O=[N+]([O-])c1c(Cl)c(Cl)c(Cl)c(Cl)c1Cl`, the outcome was inactive.

Take `Oc1ccc(Cl)cc1Cc1ccccc1`: the result was inactive and the AC50 is 31.8 µM (active) [middle of 5 runs].

`OCCOc1ccccc1`: the outcome was inactive.

For `O=C(Nc1ccccc1)Nc1cnns1`, the outcome was inactive.

Turning to `CC1(C)C(C=C(Cl)Cl)C1C(=O)OC(C#N)c1ccc(F)c(Oc2ccccc2)c1` (stereo not given), the outcome was inactive.

Take `C#CCN1C(=O)COc2cc(F)c(N3C(=O)C4=C(CCCC4)C3=O)cc21`: the outcome was inactive.

In the case of `Oc1cc(Cl)ccc1Oc1ccc(Cl)cc1Cl`, the outcome was inactive.

For `O=[N+]([O-])/N=C1\NCCN1Cc1ccc(Cl)nc1`, the outcome was inactive.

`O=C(NC(=O)c1c(F)cccc1F)Nc1ccc(OC(F)(F)C(F)OC(F)(F)F)c(Cl)c1` (stereo not given): the result was inactive.

With `CC(C)N(C(=O)COc1nnc(C(F)(F)F)s1)c1ccc(F)cc1`, the result was inactive.

On to `CCCN(CCC)c1c([N+](=O)[O-])cc(C(F)(F)F)cc1[N+](=O)[O-]`, for which the outcome was inactive.

Consider `COC(=O)c1ccccc1CS(=O)(=O)NC(=O)Nc1nc(OC)cc(OC)n1`, for which the outcome was inactive.

Take `O=C(O)C(F)(F)C(F)(F)C(F)(F)C(F)(F)C(F)(F)C(F)(F)C(F)(F)F`: the result was inactive.

With `Clc1ccccc1-c1nnc(-c2ccccc2Cl)nn1`, the result was inactive.

For the compound `CNC(=O)/C=C(\C)OP(=O)(OC)OC`, the outcome was inactive.

In the case of `COc1cc(OC)nc(NC(=O)NS(=O)(=O)c2cc(NC=O)ccc2C(=O)N(C)C)n1`, the result was inactive.

In the case of `CCC(C)(NC(=O)c1cc(Cl)c(C)c(Cl)c1)C(=O)CCl` (stereo not given), the outcome was inactive.

Take `Cc1[nH]c(=O)n(C(C)(C)C)c(=O)c1Cl`: the result was inactive.

With `CCOC1Oc2ccc(OS(C)(=O)=O)cc2C1(C)C` (stereo not given), the result was inactive.

As to `CC(C)OC(=O)Nc1cccc(Cl)c1`, the outcome was inactive.

Take `CCN(CC)C(=O)SCc1ccc(Cl)cc1`: the result was inactive.

Regarding `[2H]C1([2H])[n+]2ccccc2-c2cccc[n+]2C1([2H])[2H]`, the result was inactive.

For the compound `N#Cc1c(Cl)c(Cl)c(Cl)c(C#N)c1Cl`, the AC50 is 0.148 µM (active).
